Bioassay records from PubChem.
The entries come from a sample that favours hits as a whole.
Tgondii IFNg = blocks Toxoplasma gondii growth in the presence of IFN-gamma; AID 1259416; activity change, negative = inhibition, % (test concentration not listed); Toxoplasma gondii growth in IFN-gamma-treated host cells; active compounds read low; actives 3.8% (n = 69,000); in the data active means activity change below about -70%, passing the limit was not always enough;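 further: host cells are HeLa cells infected with Toxoplasma gondii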
* hit, by the source's call; i = inactive; ! = not active in a repeat.

SMILES	Tgondii IFNg
O=C(C1CC1)N1CCc2cc(-c3csc(C4CC4)n3)ccc21	-112.5*
CCn1c(=O)c(-c2nc(-c3ccccc3F)no2)c(O)c2ccc(F)cc21	-0.6
COC(=O)CC(=O)CCn1ncc2ccccc21	19.2
COc1cc(N2CCC(N3CCN(C)CC3)CC2)ccc1Nc1ncc(Cl)c(Nc2ccccc2S(=O)(=O)C(C)C)n1	-83.1*
CN(C)C(=O)CN1CCC2(CCCN2C(=O)c2ccno2)CC1	48.0
C=C1SC(=Nc2ccccc2Cl)N(C(=O)c2sc3ccccc3c2Cl)C1(C)C	-28.2
CCn1c(C2CCCN(C(=O)c3cc(C)n4nc(C)cc4n3)C2)nn(C)c1=O (configuration not stated)	-12.6
CCOC(=O)C1SC(c2ccc(Cl)cc2)C(C#N)C1(O)c1ccccc1 (configuration not stated)	35.2
COC(=O)c1c(NCc2ccc(C(F)(F)F)cc2)c2cc(F)ccc2[nH]c1=O	-64.5
CC(C)(C)c1cc(/C=C(\C#N)C(N)=S)cc(C(C)(C)C)c1O	-73.5*
CCOc1ccccc1-c1nc(Cn2nnc(C(=O)Nc3cccc(Cl)c3C)c2C)c(C)o1	415.1
O=C1CC(c2ccncc2)C2(CCN(C(=O)c3ccc[nH]3)CC2)N1 (configuration not stated)	-1.8
Cc1ccc(-c2cn3cc(C(=O)N4CCCN(C)CC4)ccc3n2)cc1C	88.8
Cc1oc(-c2ccc(-c3ccccc3)cc2)nc1CN1CCCN(C(=O)c2ccco2)CC1	107.1
COc1ccccc1-c1nc(Cn2nnc(C(=O)Nc3cc(Cl)ccc3C)c2C)c(C)o1	11.7
CCc1cn[nH]c1C1CCCN(C(=O)c2n[nH]c3ccc(C)cc23)C1 (configuration not stated)	32.1
CC(C)(C)c1ccc(C(=O)Nc2ccc3oc(-c4ccccc4)nc3c2)cc1	-84.1*
CC(Nc1nc(-c2nnc(-c3ccccc3)o2)nc2ccccc12)c1ccccc1 (configuration not stated)	-93.9*
COC(=O)c1c(NCc2cccc(OC)c2)c2cc(Cl)ccc2[nH]c1=O	-114.1*
C[C@@H]1CN([C@H](C)CO)S(=O)(=O)c2ccc(C#Cc3cccc(F)c3)cc2O[C@H]1CN(C)S(=O)(=O)c1cn(C)cn1	-68.0
Cc1cc(C)cc(N2CCN(Cc3ccc(-c4ccn[nH]4)o3)CC2=O)c1	3.6
FC(F)(F)c1cccc(-c2nnc(C3c4ccccc4Oc4ccccc43)o2)c1	-98.9*
C[C@@H]1CN([C@@H](C)CO)C(=O)c2cccc(NC(=O)Nc3ccc(F)cc3)c2O[C@@H]1CN(C)S(=O)(=O)c1ccc(Cl)cc1	-17.1
COc1cc(NCCNc2cccnc2)ncn1	12.4
CN1CCn2nc(C(=O)NCC3CC(=O)N(C4CCCC4)C3)cc2C1 (configuration not stated)	21.8
SMILES	Tgondii IFNg
O=C(CC1COCCN1)N1CCN(CCCOc2ccc(F)cc2)CC1 (configuration not stated)	0.7
O=C(NCc1cn[nH]c1-c1ccc(F)cc1)c1cccc(Cn2cccn2)c1	12.3
CCOc1ccc(OCCSc2nc3ccccc3[nH]2)cc1	11.6
CCC(C(=O)NCc1nnc(C)o1)n1cc(C(C)=O)c2ccccc21 (configuration not stated)	3.9
Cc1ccc(CNC(=O)c2cnc(-c3ccc(F)cc3)[nH]2)cc1	61.1
CCn1cc(NC(=O)c2cccc(CN3C[C@@H](C)O[C@@H](C)C3)c2)nn1	-50.7
Cc1cccc(Nc2nc(C(=O)NCc3ccccc3Cl)nc3ccccc23)c1	-58.9
CC[C@@H](C(=O)[C@@H](C)[C@@H](O)[C@H](C)[C@@H]1O[C@@H]([C@@H](CC)C(=O)O)CC[C@@H]1C)[C@H]1O[C@]2(C=C[C@@H](O)[C@]3(CC[C@@](C)(C4CC[C@](O)(CC)[C@H](C)O4)O3)O2)[C@H](C)C[C@@H]1C (some centres not stated)	-80.7*
COc1cccc(C(=O)N2CCc3c([nH]c4ccccc34)C2c2cccnc2)c1 (configuration not stated)	-106.9*
O=C(NCCc1csc(-c2cccc(F)c2)n1)c1cccc(C(F)(F)F)c1	-20.8
CC(C)(C)C1CCc2nc(-c3cccnc3)nc(Nc3cccc(C(F)(F)F)c3)c2C1 (configuration not stated)	-73.1*
CC(=O)N1CCc2c(nc(N(C)C)nc2N2CCCN3CCC[C@H]3C2)C1	6.1
O=C(c1cncc(N2CCCC(N3CCCC3=O)C2)n1)N1CCCCC1 (configuration not stated)	-2.8
Cc1cnn(Cc2nc(-c3ccc(NC(=O)c4ccc(F)cc4Cl)cc3)oc2C)c1	-45.1
CC(NC(=O)c1cc(C(F)(F)F)n(C)n1)c1ccncc1 (configuration not stated)	28.7
Cc1cc(C)n(Cc2nc(-c3ccc(NC(=O)/C=C/c4ccccc4)cc3)oc2C)n1	-42.7
CCN1c2cc(C)ccc2-n2cccc2C12CCN(C(=O)NCc1ccco1)CC2	41.5
O=C(NCC[C@H]1CC[C@@H](NS(=O)(=O)c2ccc(F)cc2)[C@H](CO)O1)c1ccc2c(c1)OCO2	-29.4
CCOc1ccc2nc(NS(=O)(=O)c3ccc(NC(C)=O)cc3)sc2c1	4.9
Cc1nccn1Cc1ccccc1C(=O)NCCc1nc2ccc(Cl)cc2[nH]1	-24.8
CCCC(=O)N1CCc2c([nH]c3ccccc23)C1c1ccc(OC)cc1 (configuration not stated)	i
Cc1ccc(C2c3[nH]c4ccccc4c3CCN2C(=O)c2cccc(F)c2)cc1 (configuration not stated)	-128.6*
COc1ccc(Br)c(C(=O)ONC(=O)c2ccc(Cl)c(Cl)c2)c1	83.0
CC(=O)[C@@]1(O)CCC2C3CCC4=CC(=O)CC[C@]4(C)C3CC[C@@]21C (some centres not stated)	-11.2
CC(C)Nc1nc2c(cc1C(=O)NCC1CC1)CCN(c1ccncn1)CC2	-11.0
SMILES	Tgondii IFNg
N#CCSC1=Nc2ccccc2C2=NC(CC(=O)NCc3ccco3)C(=O)N12 (configuration not stated)	18.1
O=C(Nc1nc2ccc(F)cc2s1)c1cccnc1Cl	3.2
Cc1ccc(CN2CCOC(CCNS(C)(=O)=O)C2)cc1C (configuration not stated)	1.2
COc1ccc2[nH]c(C(=O)O)c(NC(C)=O)c2c1	4.9
Cc1cccc2cc(C#N)c(SCC(=O)N3CCCc4ccccc43)nc12	-37.6
CC(=O)Nc1ccccc1NC(=O)CN1C[C@]2(C)C[C@H]1CC(C)(C)C2	0.8
CC(C)Oc1ccc(-c2noc(-c3c(O)c4ccc(F)cc4n(C)c3=O)n2)cc1	-32.0
Nc1nnc(CC(=O)N2CCN(c3ccccc3C(F)(F)F)CC2)s1	-10.2
COc1ccc(F)c([C@@H]2NC(=O)CC[C@H]2NCc2cn[nH]c2-c2ccccc2)c1	-0.7
Cc1cc(C)n(C(=O)C(c2ccccc2)c2ccccc2)n1	-25.1
C=CCNc1c(C(=O)OC)c(=O)[nH]c2ccc(F)cc12	32.2
Fc1cccc(N2CCC3(CC2)CC(c2cccnc2)CO3)c1 (configuration not stated)	0.4
COc1cccc(-n2c(=O)c(C(=O)NCc3ccc(Cl)cc3)c(O)c3cccnc32)c1	266.1
CCCn1c(C)cc2cc(NC(=O)CCN3C(=O)NC4NC(=O)NC43)ccc21 (configuration not stated)	3.4
Cc1cccc(-c2nnc(-c3nc(NC4CCS(=O)(=O)C4)c4ccccc4n3)o2)c1 (configuration not stated)	-96.3*
CCCCN(CC)c1nc(C(=O)OCC)nc2ccccc12	-86.7*
CCOc1cccc(C2c3[nH]c4ccccc4c3CCN2C(=O)c2ccc3c(c2)OCO3)c1 (configuration not stated)	i
